According to PubChem BioAssay AID1159580 (chemical genetic matrix, 2015):
Values joined by “and” are separate entries in the source; they are usually repeats but may differ in a detail not shown here. Equal entries are not always repeated. Among all 5,500 compounds or so, about 2,000 (36%) were called active. Another 18% or so got no clear call; they are omitted. No stated cut-off is given here; in the data, active means normalized growth mostly below about 0.91 (no sharp cut-off); inconclusive means no clear call, values can overlap the other calls; inactive means mostly above about 0.92. Some of the results follow.

Assay: chemical genetic growth profiling, strain panel (AID 1159580);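 further: tested at 20 µM; growth read once vehicle control cultures reached saturation at 30 °C; 1 = growth at the plate median or of vehicle wells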
Settings: S. cerevisiae deletion strains, growth OD

Measured: normalized growth

C=CCc1ccccc1OCC(O)CNC(C)C (stereo not given)
inactive: locus YAL013W, strain DEP1, stronger effect = lower value 1 and 0.978 | locus YAL021C, strain ccr4, stronger effect = lower value 1 | locus YAL026C, strain drs2, stronger effect = lower value 1 | locus YAL030W, strain snc1, stronger effect = lower value 0.995 | locus YAL040C, strain CLN3, stronger effect = lower value 0.974 | locus YBL061C, strain skt5, stronger effect = lower value 1 | locus YBR009C, strain hhf1, stronger effect = lower value 0.971 | locus YBR021W, strain FUR4, stronger effect = lower value 0.998 | locus YBR023C, strain chs3, stronger effect = lower value 1 | locus YBR171W, strain sec66, stronger effect = lower value 0.99 | locus YBR229C, strain ROT2, stronger effect = lower value 1 | locus YBR231C, strain swc5, stronger effect = lower value 0.987 | locus YBR279W, strain paf1, stronger effect = lower value 1 | locus YCL011C, strain gbp2, stronger effect = lower value 0.998 | locus YCL016C, strain dcc1, stronger effect = lower value 0.993 | locus YCL029C, strain bik1, stronger effect = lower value 1.02 | locus YCL061C, strain MRC1 (second series), stronger effect = lower value 1 | locus YCL061C, strain MRC1, stronger effect = lower value 0.999 | locus YCL069W, strain vba3, stronger effect = lower value 0.994 | locus YCR088W, strain abp1, stronger effect = lower value 0.992 | locus YDL005C, strain med2, stronger effect = lower value 0.995 | locus YDL035C, strain GPR1, stronger effect = lower value 0.991 | locus YDL040C, strain nat1, stronger effect = lower value 0.995 | locus YDL074C, strain BRE1, stronger effect = lower value 1.01 | locus YDL101C, strain DUN1, stronger effect = lower value 1.01 | locus YDL134C, strain PPH21, stronger effect = lower value 1.01 | locus YDL185W, strain tfp1, stronger effect = lower value 1 | locus YDL192W, strain arf1, stronger effect = lower value 1.02 | locus YDR001C, strain nth1, stronger effect = lower value 1 | locus YDR069C, strain doa4, stronger effect = lower value 0.979 | locus YDR101C, strain arx1, stronger effect = lower value 1.01 | locus YDR137W, strain rgp1, stronger effect = lower value 0.998 | locus YDR150W, strain NUM1, stronger effect = lower value 1 and 1.02 | locus YDR159W, strain sac3, stronger effect = lower value 0.993 | locus YDR162C, strain NBP2, stronger effect = lower value 1 | locus YDR195W, strain ref2 0.913 | locus YDR297W, strain sur2, stronger effect = lower value 1 | locus YDR318W, strain mcm21, stronger effect = lower value 1.01 | locus YDR334W, strain swr1, stronger effect = lower value 0.997 | locus YDR335W, strain msn5, stronger effect = lower value 1 | locus YDR363W, strain ESC2, stronger effect = lower value 0.973 | locus YDR388W, stronger effect = lower value 1 | locus YDR392W, strain spt3, stronger effect = lower value 0.86 | locus YDR502C, strain sam2, stronger effect = lower value 1.01 | locus YEL003W, strain gim4, stronger effect = lower value 0.992 | locus YEL037C, strain rad23, stronger effect = lower value 0.997 | locus YEL061C, strain CIN8 (second series), stronger effect = lower value 1 | locus YEL061C, strain CIN8, stronger effect = lower value 1 | locus YER002W, strain NOP16, stronger effect = lower value 0.975 | locus YER015W, strain faa2, stronger effect = lower value 0.995 | locus YER016W, strain bim1, stronger effect = lower value 0.985 | locus YER110C, stronger effect = lower value 1.02 | locus YER111C, strain swi4, stronger effect = lower value 0.986 | locus YER155C, strain BEM2 (second series), stronger effect = lower value 0.968 | locus YER155C, strain BEM2, stronger effect = lower value 0.999 | locus YER167W, strain BCK2, stronger effect = lower value 1 | locus YFR010W, strain ubp6, stronger effect = lower value 1 | locus YGL078C, strain dbp3, stronger effect = lower value 1.01 | locus YGL086W, strain mad1, stronger effect = lower value 1 | locus YGL167C, strain pmr1, stronger effect = lower value 0.998 | locus YGL173C, strain kem1, stronger effect = lower value 0.997 | locus YGL227W, strain vid30, stronger effect = lower value 0.987 | locus YGL240W, strain doc1, stronger effect = lower value 0.983 | locus YGL248W, strain PDE1, stronger effect = lower value 0.998 | locus YGL253W, strain hxk2, stronger effect = lower value 1 | locus YGR078C, strain PAC10, stronger effect = lower value 1.01 | locus YGR135W, strain pre9, stronger effect = lower value 1.02 | locus YGR229C, strain SMI1, stronger effect = lower value 0.974 | locus YGR252W, strain gcn5, stronger effect = lower value 0.98 | locus YHR013C, strain ard1, stronger effect = lower value 0.943 | locus YHR027C, strain rpn1, stronger effect = lower value 1 | locus YHR030C, strain SLT2, stronger effect = lower value 1 and 0.989 | locus YHR079C, strain IRE1 (second series), stronger effect = lower value 1.01 | locus YHR079C, strain IRE1, stronger effect = lower value 0.972 | locus YHR094C, strain hxt1, stronger effect = lower value 1 | locus YHR129C, strain ARP1, stronger effect = lower value 1.01 | locus YHR142W, strain chs7, stronger effect = lower value 1.01 | locus YHR200W, strain rpn10, stronger effect = lower value 1 | locus YIL066C, strain RNR3, stronger effect = lower value 1.01 | locus YIL073C, strain SPO22, stronger effect = lower value 1.06 | locus YIL125W, strain kgd1, stronger effect = lower value 1.01 | locus YIR030C, strain dcg1, stronger effect = lower value 1.02 | locus YJL092W, strain hpr5, stronger effect = lower value 1 | locus YJL095W, strain BCK1 (second series), stronger effect = lower value 0.995 | locus YJL095W, strain BCK1, stronger effect = lower value 1.02 and 0.978 | locus YJL115W, strain asf1, stronger effect = lower value 1 | locus YJL129C, strain trk1, stronger effect = lower value 0.998 | locus YJL134W, strain LCB3, stronger effect = lower value 0.997 | locus YJL154C, strain vps35, stronger effect = lower value 0.99 | locus YJL164C, strain tpk1, stronger effect = lower value 1.01 | locus YJL166W, strain qcr8, stronger effect = lower value 1 | locus YJL168C, strain set2, stronger effect = lower value 1.01 | locus YJL187C, strain SWE1 (second series), stronger effect = lower value 1.02 | locus YJL187C, strain SWE1, stronger effect = lower value 1.01 | locus YJR043C, strain POL32, stronger effect = lower value 1
